Measured values from PubChem BioAssay.
The source made the active and inactive calls.

Experiments:
[1] = optical density shifts of acrAB sulA E. coli – strain DRC41, OD650, 48 h, E. coli filamentation inducer project, primary screen (AID 1152); settings: higher = more signal, called active from +8 up or from −8 down;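 further: E. coli MC1000 strain DRC41 lacking acrAB efflux pump and sulA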
[2] = probe aLefty1 binding on compound microarray – biochemical, small-molecule microarray, 635/667 nm fluorescence, primary screen (AID 1153); settings: higher = more signal;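 further: score merges spot fluorescence with signal-to-noise ratio from the scanned slide images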
[3] = plasmodial surface anion channel blockers, osmotic lysis – cell-based, P. falciparum Indochina, OD700, 1 h, primary screen (AID 1154); settings: P. falciparum Indochina infected RBC osmotic lysis, higher = more signal, called active from +8 up or from −8 down
[4] = plasmodial surface anion channel blockers, osmotic lysis – cell-based, P. falciparum Indochina, OD700, 2 h, primary screen (AID 1155);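 further: lysis reports solute entry through the parasite surface anion channel PSAC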; settings: P. falciparum Indochina infected erythrocytes, higher = more signal, called active from +8 up or from −8 down
[5] = changes in parasitized red cell lysis, either direction – P. falciparum Indochina, OD700, 3 h, PSAC antagonist project, primary screen (AID 1156); settings: P. falciparum-infected erythrocytes, osmotic lysis, higher = more signal, called active from +8 up or from −8 down
[6] = plasmodial surface anion channel blockers, osmotic lysis – cell-based, P. falciparum Indochina, OD700, 18 h, primary screen (AID 1157); settings: P. falciparum Indochina infected erythrocytes, osmotic lysis OD700, 18 h; higher = more signal, called active from +8 up or from −8 down
[7] = S6 kinase pathway phospho-S6 level changes – cell-based, A549, cytoblot, luminescence, serum-stimulated, primary screen (AID 1158); settings: 5 h, higher = more signal;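 further: serum-stimulated A549 lung adenocarcinoma cells; signal is phosphorylated S6 detected by cytoblot immunostaining with HRP secondary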
[8] = target: NADPH oxidase 2 (Homo sapiens) (UniProt P04839); test: compounds shifting NOX2 Amplex Red fluorescence – cell-based, HEK293-NOX2, PMA-stimulated, NOX inhibitor project, primary screen (AID 1159); settings: 45 min, higher = more signal, called active from +8 up or from −8 down; further: test concentration not given here
Sequence of NADPH oxidase 2 (Homo sapiens) (P04839 whole entry, looked up): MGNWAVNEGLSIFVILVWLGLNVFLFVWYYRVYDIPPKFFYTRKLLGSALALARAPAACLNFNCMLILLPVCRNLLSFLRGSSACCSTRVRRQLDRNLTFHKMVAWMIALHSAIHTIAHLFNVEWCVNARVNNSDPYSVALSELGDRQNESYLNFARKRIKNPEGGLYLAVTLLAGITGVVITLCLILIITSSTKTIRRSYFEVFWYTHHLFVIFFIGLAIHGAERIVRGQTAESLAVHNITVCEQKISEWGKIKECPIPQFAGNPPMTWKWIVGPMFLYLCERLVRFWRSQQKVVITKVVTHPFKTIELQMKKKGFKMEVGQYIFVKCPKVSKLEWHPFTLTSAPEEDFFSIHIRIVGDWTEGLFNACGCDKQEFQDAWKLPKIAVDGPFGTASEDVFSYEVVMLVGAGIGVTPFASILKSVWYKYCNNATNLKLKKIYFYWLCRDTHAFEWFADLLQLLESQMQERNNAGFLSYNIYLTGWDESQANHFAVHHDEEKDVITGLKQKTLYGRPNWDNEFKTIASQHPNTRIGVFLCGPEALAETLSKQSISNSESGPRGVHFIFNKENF

[9] = target: NADPH oxidase 4 (Homo sapiens) (UniProt Q9NPH5); test: compounds shifting NOX4 Amplex Red fluorescence – cell-based, HEK293-NOX4, tetracycline-induced, NOX inhibitor project, primary screen (AID 1160); settings: HEK293-NOX4, Amplex Red H2O2 fluorescence, 45 min; higher = more signal, called active from +8 up or from −8 down
Sequence of NADPH oxidase 4 (Homo sapiens) (Q9NPH5 whole entry, looked up): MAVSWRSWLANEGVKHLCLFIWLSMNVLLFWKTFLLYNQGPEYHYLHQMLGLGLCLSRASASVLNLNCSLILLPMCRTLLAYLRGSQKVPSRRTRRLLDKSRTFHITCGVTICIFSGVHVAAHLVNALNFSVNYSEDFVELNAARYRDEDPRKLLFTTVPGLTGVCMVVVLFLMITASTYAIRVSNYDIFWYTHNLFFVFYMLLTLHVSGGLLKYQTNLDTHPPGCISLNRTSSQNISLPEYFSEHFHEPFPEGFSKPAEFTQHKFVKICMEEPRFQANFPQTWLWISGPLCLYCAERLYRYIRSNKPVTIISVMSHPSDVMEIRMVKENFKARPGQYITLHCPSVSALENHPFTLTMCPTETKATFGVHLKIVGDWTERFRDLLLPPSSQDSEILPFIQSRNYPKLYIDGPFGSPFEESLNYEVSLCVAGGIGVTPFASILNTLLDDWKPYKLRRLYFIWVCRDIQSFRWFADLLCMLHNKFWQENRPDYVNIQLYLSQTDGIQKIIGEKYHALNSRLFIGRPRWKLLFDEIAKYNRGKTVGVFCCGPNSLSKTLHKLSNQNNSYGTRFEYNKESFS

[10] = target: NADPH oxidase 5 (Homo sapiens) (UniProt Q96PH1); test: compounds shifting NOX5 Amplex Red fluorescence – cell-based, HEK293-NOX5, NOX inhibitor project, primary screen (AID 1161); settings: HEK293-NOX5, ionomycin, 45 min, higher = more signal
Sequence of NADPH oxidase 5 (Homo sapiens) (Q96PH1 whole entry, looked up): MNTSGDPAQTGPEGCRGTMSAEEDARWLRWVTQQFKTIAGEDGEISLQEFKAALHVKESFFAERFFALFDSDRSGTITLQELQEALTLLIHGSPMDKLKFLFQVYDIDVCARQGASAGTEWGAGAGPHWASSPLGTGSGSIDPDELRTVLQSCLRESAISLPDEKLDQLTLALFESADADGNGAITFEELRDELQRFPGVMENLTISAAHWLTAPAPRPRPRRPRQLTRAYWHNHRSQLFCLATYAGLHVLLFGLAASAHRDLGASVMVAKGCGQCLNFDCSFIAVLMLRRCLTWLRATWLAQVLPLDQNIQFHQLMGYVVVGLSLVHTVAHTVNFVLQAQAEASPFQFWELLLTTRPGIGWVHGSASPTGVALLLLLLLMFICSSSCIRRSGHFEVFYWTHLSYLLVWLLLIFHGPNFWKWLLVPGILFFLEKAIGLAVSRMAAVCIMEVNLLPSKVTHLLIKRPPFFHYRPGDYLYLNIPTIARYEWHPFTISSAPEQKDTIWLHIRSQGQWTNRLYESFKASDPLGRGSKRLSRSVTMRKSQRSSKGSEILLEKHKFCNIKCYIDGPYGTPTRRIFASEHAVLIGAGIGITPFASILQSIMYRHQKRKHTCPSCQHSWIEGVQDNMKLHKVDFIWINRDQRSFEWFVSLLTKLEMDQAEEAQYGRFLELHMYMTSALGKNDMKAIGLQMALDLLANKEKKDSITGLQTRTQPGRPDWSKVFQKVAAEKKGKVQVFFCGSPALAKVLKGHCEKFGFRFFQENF

[11] = compound effects on lung adenocarcinoma cell viability – A549, calcein-AM fluorescence, 48 h, basal, profiling panel (AID 1162); settings: higher = more signal; further: test concentration not given here
[12] = compound effects on differentiated 3T3-L1 adipocyte viability – cell-based, 3T3-L1 adipocytes, calcein-AM fluorescence, 48 h, basal, profiling panel (AID 1163); settings: 3T3-L1 adipocytes viability, higher = more signal; further: test concentration not given here
[13] = compound effects on hepatocellular carcinoma cell viability – HepG2, calcein-AM fluorescence, 48 h, basal, profiling panel (AID 1164); settings: higher = more signal; further: test concentration not given here
[14] = compound effects on multiple myeloma cell viability – MM1S, calcein-AM fluorescence, 48 h, basal, profiling panel (AID 1165); settings: higher = more signal;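 further: viability of MM1S multiple myeloma cells under basal unstimulated conditions; test concentration not given here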
[15] = calcein-AM signal in unstimulated myeloma cells – cell-based, calcein-AM fluorescence, 48 h, PK04 Diversity Set, profiling panel (AID 1166); settings: RPMI8226 myeloma viability, higher = more signal;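 further: cells grown under basal conditions without added stimulus; test concentration not given here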
[16] = JC-1 mitochondrial signal, unstimulated HepG2 cells – cell-based, JC-1 fluorescence, 24 h, 100 nL compound, profiling panel (AID 1167); settings: HepG2 mitochondrial potential, higher = more signal; further: test concentration not given here
[17] = JC-1 mitochondrial signal, unstimulated adipocytes – cell-based, JC-1 fluorescence, 3T3-L1 adipocytes, 24 h, 100 nL compound, profiling panel (AID 1168); settings: JC-1 mitochondrial fluorescence, higher = more signal, called active from +8 up or from −8 down; further: test concentration not given here
[18] = JC-1 mitochondrial signal, unstimulated myeloma cells – cell-based, JC-1 fluorescence, RPMI8226, 24 h, 100 nL compound, profiling panel (AID 1169); settings: JC-1 mitochondrial potential fluorescence, higher = more signal; further: test concentration not given here
[19] = JC-1 mitochondrial signal, unstimulated MM1S myeloma – cell-based, JC-1 fluorescence, 24 h, 100 nL compound, profiling panel (AID 1170); settings: MM1S mitochondrial potential, higher = more signal; further: test concentration not given here
[20] = resazurin metabolic signal in A549 cells – cell-based, resazurin fluorescence, 24 h, PK04 Diversity Set, profiling panel (AID 1171); settings: A549 viability, higher = more signal, called active from +8 up or from −8 down; further: test concentration not given here

Compound | z-score [1] | composite z-score [2] | z-score [3] | z-score [4] | z-score [5] | z-score [6] | z-score [7] | z-score [8] | z-score [9] | z-score [10] | z-score [11] | z-score [12] | z-score [13] | z-score [14] | z-score [15] | z-score [16] | z-score [17] | z-score [18] | z-score [19] | z-score [20]
CCCCC(CC)C(O)C1C=CC2C(=O)N(c3ccccc3)C(=O)C2N1Nc1ccc([N+](=O)[O-])cc1 (stereo not given) | -0.999 (inactive) | 0.602 | 3.19 (inactive) | 0.724 (inactive) | 0.369 (inactive) | 0.487 (inactive) | -0.429 | -0.441 (inactive) | -1.6 (inactive) | -1.33 | -0.561 | -0.0969 | -0.919 | -0.41 | -1.1 | -1.74 | -1.56 (inactive) | 0.349 | -1.03 | -0.451 (inactive)
CCOC(=O)C[C@H]1[C@H](OC(=O)Cc2ccc3c(c2)OCO3)[C@@H](NC(=O)Cc2ccc(OC)cc2)c2cc(OCCCO)ccc2N1C(=O)c1ccccc1 | 1.53 (inactive) | 0.0903 | 1.8 (inactive) | 0.263 (inactive) | -0.729 (inactive) | -0.33 (inactive) | -0.295 | -1.25 (inactive) | 0.689 (inactive) | 0.267 | 0.208 | -0.0437 | 0.547 | 1.08 | 0.192 | 0.873 | -1.1 (inactive) | 0.192 | -0.606 | -0.0709 (inactive)
CCOC(=O)C1=CC[C@@H](c2ccccc2)N(S(=O)(=O)c2ccc(C)cc2)C1 | -1.46 (inactive) | 0.638 | 2.45 (inactive) | 0.596 (inactive) | 0.517 (inactive) | 0.509 (inactive) | -0.506 | -0.0336 (inactive) | -1.44 (inactive) | -1.63 | -0.747 | -0.384 | -0.165 | -1.22 | -1.62 | 0.546 | -1.07 (inactive) | 0.84 | -0.977 | -0.145 (inactive)
O=C1O[C@@H](c2ccccc2)[C@@H](c2ccccc2)N2[C@@H](c3ccccc3OCCO)[C@]3(C(=O)Nc4ccc(C#CCCO)cc43)[C@@H](C(=O)Nc3nc4ccccc4s3)[C@H]12 | 1.4 (inactive) | 0.13 | 2.06 (inactive) | 3.56 (inactive) | 1.59 (inactive) | 1.72 (inactive) | 0.206 | 1.3 (inactive) | 0.352 (inactive) | 1.23 | 1.02 | 0.0714 | 0.702 | -0.264 | -1.55 | -2.29 | 0.856 (inactive) | -1.13 | -1.33 | 0.2 (inactive)
C=C(CCCC)C(=O)CC[C@@H](OC(=O)c1ccccc1-c1ccccc1C(=O)O)c1cccc(OCCO)c1 | -0.397 (inactive) | -0.168 | 22.3 (active) | 4.27 (inactive) | 1.11 (inactive) | 0.896 (inactive) | -0.348 | 2.86 (inactive) | -0.351 (inactive) | -1.08 | 0.78 | 1.12 | 0.215 | -3.41 | -3.91 | -1.88 | 0.584 (inactive) | -0.694 | 0.0735 | 0.675 (inactive)
C[C@]1(C(=O)NCCN2CCOCC2)c2ccccc2C(=O)N(Cc2ccc(OC(F)(F)F)cc2)[C@H]1c1ccc(CO)cc1 | 0.0793 (inactive) | -0.0523 | 6.9 (inactive) | 0.621 (inactive) | 3.05 (inactive) | 0.327 (inactive) | -0.173 | 0.752 (inactive) | 1.19 (inactive) | 0.0149 | 0.742 | -0.352 | 0.342 | -0.285 | 0.0667 | 3.08 | -0.446 (inactive) | -0.275 | -0.609 | 0.354 (inactive)
CC1CC/C=C\[C@H]2OC34C=CCN(CCN5CCOCC5)C(=O)[C@H]3N(CCO)C(=O)[C@@H]4C2C(=O)O1 (stereo not given in full) | 0.413 (inactive) | 0.213 | 3.04 (inactive) | 0.397 (inactive) | -0.174 (inactive) | 0.38 (inactive) | -0.0354 | 0.994 (inactive) | 0.221 (inactive) | 2.07 | -0.507 | 1.44 | -0.186 | 0.237 | 0.143 | -0.382 | -0.533 (inactive) | 0.673 | 0.671 | -0.451 (inactive)
COCC(=C=CC[C@H](O)c1ccc(OCCO)cc1)C[C@H](O)COCc1ccccc1 | 1.19 (inactive) | 0.179 | 16.5 (active) | 1.61 (inactive) | 0.103 (inactive) | -0.749 (inactive) | 0.974 | -1.6 (inactive) | -0.65 (inactive) | -2.52 | 0.542 | 1.24 | 0.115 | -0.26 | 0.249 | 1.07 | -0.801 (inactive) | -0.245 | -0.748 | 0.925 (inactive)
C=CC[C@]12N=C(c3ccc(OCCCO)cc3)O[C@H]1c1ccccc1N(C)C2=O | -0.0028 (inactive) | 1.11 | 31.9 (active) | 31.8 (active) | 4.16 (inactive) | 3.07 (inactive) | 0.289 | -2.49 (inactive) | -0.582 (inactive) | -1.8 | -1.3 | 0.614 | -0.593 | -1.14 | -3.83 | 0.422 | -0.427 (inactive) | -1.17 | 0.203 | -1.12 (inactive)
